Screening data (PubChem)
IL1B secr inh: blocks inflammasome-driven IL-1 beta release. THP-1 LPS/ATP IL-1B secretion, AlphaLISA, 16 h; stronger effect = lower value. activity change, % at 57.5 µM. actives 4.7% (n = 360,000). AID 743279; in the data active = activity change below about -50%; inconclusive = mostly about -30% to -49%; note: % is set by controls: 0 for no effect and ±100 for the full control effect
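Secreted IL-1B measured by AlphaLISA bead assay after 16 h compound exposure of THP-1 cells; compounds (final up to 57.5 uM) added 1 h before LPS (250 ng/mL) and ATP (1.25 mM) stimulation; lower signal means less secretion.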
ASM inhibitor: human S-ASM enzyme inhibition; placental ASM, HMU-PC fluorogenic substrate, 60 min; actives 0.006% (n = 340,000); Potency, µM (highest dose often 57.5 µM), without a hit: at the highest dose activity change, negative = inhibition, most hits filed as inhibitors; note: potency is the fitted concentration of half-maximal effect
Target sequence (P17405 47-631 limits assumed): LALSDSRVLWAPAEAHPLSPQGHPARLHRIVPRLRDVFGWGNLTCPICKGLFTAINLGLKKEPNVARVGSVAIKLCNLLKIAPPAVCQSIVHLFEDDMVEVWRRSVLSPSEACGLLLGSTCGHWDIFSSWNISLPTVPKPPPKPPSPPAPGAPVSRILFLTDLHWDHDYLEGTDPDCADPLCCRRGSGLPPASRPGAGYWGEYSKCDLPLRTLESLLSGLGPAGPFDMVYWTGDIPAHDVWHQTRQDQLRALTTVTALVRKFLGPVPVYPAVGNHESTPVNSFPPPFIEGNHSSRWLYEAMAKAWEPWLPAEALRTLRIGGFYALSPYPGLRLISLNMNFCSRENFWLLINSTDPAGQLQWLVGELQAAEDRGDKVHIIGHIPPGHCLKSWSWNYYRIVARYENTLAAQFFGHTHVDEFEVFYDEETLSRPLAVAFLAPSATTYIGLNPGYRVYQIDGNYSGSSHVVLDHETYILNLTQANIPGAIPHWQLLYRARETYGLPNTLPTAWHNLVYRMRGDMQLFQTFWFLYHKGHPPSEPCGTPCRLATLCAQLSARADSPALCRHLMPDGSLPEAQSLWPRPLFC
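qHTS format. ASM enzyme prepared from human placenta hydrolyses the fluorogenic substrate HMU-PC0 (9 uM final) over 60 min at 37 °C after a 10 min compound preincubation.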
TGFb inhibitor: inhibitors of TGF-b signaling; HepG2 CAGA-GFP TGF-b/SMAD3 reporter, GFP fluorescence, 18 h; TGF-beta stimulated, 500 pg/mL final; Potency, µM (series often up to 46.1 µM), inactives show at the top dose activity, negative = inhibition, usual class: inhibitors; actives 1.2% (n = 410,000); note: potency is the fitted concentration of half-maximal effect; % is set by controls: 0 for no effect and ±100 for the full control effect; nearly all actives have a fitted effect of over 65% in size
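HEPG2 CAGA-GFP, 1000 cells/well; 2 h settle, 37 C; cpd via pin tool; TGF-b 500 pg/mL final; 18 h, 37 C; GFP imaging ex488/em500-530; %Activity normalised to -TGF-b and +DMSO controls; CRC fit, curve class.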
TDP1 cell CPT: DT40-hTDP1 cell growth loss with CPT; chicken DT40 Tdp1-/-;hTDP1 cells + 20 nM CPT, ATP luminescence, 48 h; Potency, µM (highest dose often 46.2 µM), inactives show at the highest dose activity change, negative = growth inhibition, actives largely listed as inhibitors; actives 12% (n = 420,000); AID 686979; note: potency is the fitted concentration of half-maximal effect; % is set by controls: 0 for no effect and ±100 for the full control effect; nearly all actives have a fitted effect of over 55% in size
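Chicken DT40 Tdp1-/- cells stably complemented with human TDP1 were seeded at 400 cells/well in medium containing 20 nM camptothecin, exposed to pin-transferred compounds, and grown at 37 °C for at least 48 hr. Viability was read as ATP luminescence.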
TDP1 cell noCPT: qHTS for Inhibitors of human tyrosyl-DNA phosphodiesterase 1 (TDP1): qHTS in cells in absence of CPT | DT40 Tdp1-/- hTDP1 cells, no CPT, ATP luminescence, 48 h | Potency, µM (highest dose often 46.2 µM), inactives show at the highest dose activity change, negative = growth inhibition, actives largely listed as inhibitors | actives 15% (n = 420,000); note: potency is the fitted concentration of half-maximal effect; % is set by controls: 0 for no effect and ±100 for the full control effect; nearly all actives have a fitted effect of over 55% in size
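Chicken DT40 Tdp1-/- cells complemented with human TDP1, screened without camptothecin (DMSO vehicle only), 400 cells/well. Compounds pin-transferred, cells incubated at 37 °C for at least 48 hr. Growth read as ATP-dependent luminescence (CellTiter-Glo, 30 min at RT).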
HepG2 tox: counter-screen for TGF-b inhibitors: cytotoxicity in HepG2 cells; Potency, µM (doses to about 46.1 µM), for inactives: top-dose activity change, negative = cytotoxicity, most hits filed as cytotoxic; HepG2 CAGA-GFP viability, ATP luminescence, 18 h; actives 0.76% (n = 410,000); note: potency is the fitted concentration of half-maximal effect
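CellTiter-Glo luminescence gave cytotoxicity after 18 hours at 37 degrees C. The cells were HepG2 CAGA-GFP in 1% FBS DMEM, stimulated with 500 pg/mL TGF-beta after compound addition. %Activity was normalised to no-cell wells (complete cell-killing) and DMSO (no toxicity), and curves were fitted and classified.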
* = called active by the depositor; ? = inconclusive; · = not tested or not shown; ! = not active in a repeat; [ ] = remark or other dose. In the library only some 19% were active in any assay of this set; here they are far more common. Unless noted, calls come from the whole dose curve; as a rule, active = well fitted curve in the direction sought with a large enough effect; inconclusive = small, poorly fitted or top-dose-only effect, or another doubt; inactive = no such curve, though single readings can be large; an effect the other way counts as inactive or inconclusive.

SMILES | IL1B secr inh | ASM inhibitor | TGFb inhibitor | TDP1 cell CPT | TDP1 cell noCPT | HepG2 tox
Cc1ccc(/C=N\Nc2nc3ccc(Cl)cc3[nH]2)o1 | ? | -4% | -11% | ? | 21µM* | -12%
O=Cc1ccc(Cl)c(Cl)c1 | -2 | 3% | -7% | 7% | -13% | -32%
Cc1nn(-c2ccccc2)c(C)c1/C=N/NC(=O)c1cc(C23CC4CC(CC(C4)C2)C3)[nH]n1 | 29 | -20% | ? | ? | ? | -10%
O=C1CC(C(=O)N2CCOc3ccc(CN4CCC(Oc5cccnc5)CC4)cc3C2)c2ccccc21 (stereo not given) | · | · | · | -6%[9.04 µM] | ? | ·
CC(=O)c1cccc(NC(=O)Cc2ccc(NC(=O)N3CCCCc4ccccc43)cc2)c1 | · | · | -25% | ? | 16µM* | -13%
COC(=O)c1c(NC(=O)c2ccc(S(=O)(=O)N3CCOCC3)cc2)sc2c1CCN(C)C2 | -75* | 0% | -1% | ? | ? | -26%
CCn1c(SC(=O)NC2CCCCC2)nnc1-c1cccs1 | -20 | -6% | 0% | 21µM* | 23µM* | -4%
c1cc2cc(-c3c(-c4ccc5c(c4)OCO5)noc3-c3ccsc3)ccc2[nH]1 | -57* | 6% | ? | ? | 3.2µM*! | -85%
Cn1nc(C(F)(F)F)c(-c2ccc(Br)cc2)c1NC(=O)CSCC(=O)O | -7 | -3% | 16% | 0% | 2% | -5%
O=C(Nc1ccc2c(c1)OCCO2)C1c2ccccc2OCC(=O)N1CCc1ccccc1 (stereo not given) | -14 | · | · | -1% | -2% | ·
CNc1cncc(-c2cccc(C(=O)NCCN(C)C)c2)n1 | 24 | · | 36% | 1% | -1% | -6%
Cc1cc(=O)[nH]c(SCC(=O)/C=C2\N(C)c3ccccc3C2(C)C)n1 | -15 | 92% | 3% | ? | 9.2µM* | -8%
COc1ccc(Cl)cc1NC(=O)CN(C)C(C)C(=O)NC(=O)NC1CCCCC1 (stereo not given) | ? | -1% | ? | ? | 18µM* | -10%
COc1cc(Cl)c(C)cc1NC(=O)CCn1cnc2onc(-c3ccc(F)cc3)c2c1=O | · | · | -26% | 18µM* | ? | -14%
Cc1ncc2c(c1O)COP(=O)(O)OC2 | · | · | · | 2% | -17% | ·
CCc1ccc(-c2nc(SCC(=O)c3c(N)n(C4CC4)c(=O)[nH]c3=O)n[nH]2)cc1 | 30 | 1% | 33% | -11% | -30% | 42%
COc1ccc(-c2nsc(NC(=O)c3oc4ccccc4c3C)n2)cc1 | · | · | -5% | ? | -29% | 4%
COc1cc(NC(=O)c2ccccc2)c(OC)cc1NC(=O)CN1CCCCC1 | ? | 2% | 6% | ? | 20µM* | -33%
Cc1ccc(SCC(=O)N2CCOCC2)cc1 | -8 | 3% | 4% | -15% | -17% | 1%
CCOC(=O)c1c(NC(=O)CSc2ncnc3ccccc23)sc(C(C)=O)c1C | 33 | 0% | -10% | 8.2µM* | 9.2µM* | 0%
CC(C)(C)OC(=O)N(CCc1ccccc1)Cc1ccc(OCc2cccc(NC(=O)C3CCCC3)c2)cc1 | -19 | -2% | -4% | 5.2µM* | 6.5µM* | -10%
CNc1ccc(/C=C/c2ccnc3ccccc23)cc1 | · | · | -23% | 11µM* | 16µM* | -46%
CC1C(=O)Nc2ccc(S(=O)(=O)N3CCCCC3)cc2NC1=O (stereo not given) | · | · | -2% | -13% | ? | -2%
O=C(CC(O)(c1ccccc1)c1ccccc1)Nc1ccccn1 | 21 | -3% | -11% | 15µM* | ? | -12%
CCCCc1ccc(NC(=S)NCCO)cc1 | 19 | 1% | 0% | 9% | -1% | 14%
SMILES | IL1B secr inh | ASM inhibitor | TGFb inhibitor | TDP1 cell CPT | TDP1 cell noCPT | HepG2 tox
CCOC(=O)c1sc2ccc(S(=O)(=O)N3CCCCC3)cc2c1N | -29 | 77% | 10% | 14µM* | ? | -10%
Cc1cc(Br)cn2c(Cc3ccccc3)c(C3CCCCC3)nc12 | 87 | · | · | 18µM* | 16µM* | ·
Cc1cccn2c(=O)c3cc(C(=O)NCc4ccco4)c(=N)n(CCc4ccccc4)c3nc12 | -85* | 208% | -1% | -96% | 15µM* | -39%
CCc1nc(-c2cc(S(=O)(=O)N3CCN(c4ccccc4)CC3)ccc2OC)no1 | · | · | -2% | 3% | 5% | 1%
C[C@H](CO)N1C[C@H](C)[C@@H](CN(C)S(C)(=O)=O)Oc2c(NC(=O)Nc3ccc(C(F)(F)F)cc3)cccc2C1=O | -2 | -26% | -3% | 23µM* | ? | -18%
CC(=O)c1ccc(N2CCN(C(=S)Nc3ccccc3C(F)(F)F)CC2)cc1 | 0 | -5% | ? | ? | ? | 4%
CCCCCCCN(C(=O)CCl)c1ccccc1C | -106* | 0% | 2% | 18µM* | 15µM* | -42%
CCOC(=O)c1sc(NC(=O)CNCc2ccccn2)c(C(=O)OCC)c1C | 10 | -4% | -4% | ? | 26µM* | -11%
COc1cc(C(=O)Nc2sc3c(c2C(N)=O)CCC(C)C3)cc(OC)c1OC (stereo not given) | · | · | -3% | ? | -15% | -3%
COc1cccc(CNc2nc3cc(-c4ccc(OC)cc4C)sc3c(=O)n2C)c1 | -15 | · | ? | ? | ? | -24%
Cc1ccc(N(C)S(=O)(=O)c2nnc(NC(=O)CC(C)C)s2)cc1 | · | · | 0% | 5% | -6% | 4%
Cc1ccccc1S(=O)(=O)NC(=O)C1(C)CCN1C(=O)CCc1ccccc1 (stereo not given) | 3 | · | 23% | 12% | 0% | -1%
CCOc1ccc(S(=O)(=O)N(CC(=O)Nc2ccc(OC)cc2OC)c2ccccc2)cc1 | · | · | -1% | ? | ? | 3%
